The structures appear in SMILES notation. The campaign covered roughly 66,000 compounds. About 720 (1.1%) were called active. Rule as the data show it: active = normalised signal below about 0.5; inactive = the rest, inconclusive results apart. Only a selection was taken, and actives are over-represented in it overall.

In this assay the target is Chromobox protein homolog 7 (Homo sapiens) (UniProt O95931). The assay is described as follows: CBX7 chromodomain binding inhibitors, primary screen, biochemical, AlphaScreen (AID 1224903). As to conditions: AlphaScreen His6-CBX7 / biotin-H3K27me3 peptide binding, stronger effect = lower value; z-score: measured here: z-score of CBX7 signal. (Alpha assays give light when donor and acceptor beads are brought close together.)
Sequence of Chromobox protein homolog 7 (Homo sapiens) (O95931 whole entry, looked up): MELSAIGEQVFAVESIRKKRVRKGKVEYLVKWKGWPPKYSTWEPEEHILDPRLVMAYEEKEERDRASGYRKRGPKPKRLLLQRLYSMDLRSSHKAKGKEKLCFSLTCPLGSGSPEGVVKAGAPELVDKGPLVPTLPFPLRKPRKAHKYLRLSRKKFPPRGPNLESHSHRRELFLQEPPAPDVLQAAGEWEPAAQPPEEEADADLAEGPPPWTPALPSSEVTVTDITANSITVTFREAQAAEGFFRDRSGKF
`Cn1c(C(=O)NCCCSC2CCCCC2)cc2sc(Cl)cc21`: the normalised signal (fraction of DMSO) is 1.03 (inactive) and the z-score is 0.498.
The corresponding values for `Cc1cccc(C)c1Nc1c(-c2ccccn2)nc2sccn12` are 0.5 (active) and -5.94.
`Cc1c(CNC2CCCCC2C)c(C(=O)O)c(C)n1Cc1ccccc1` (stereo unspecified): the normalised signal (fraction of DMSO) is 1.01 (inactive) and the z-score is 0.18.
As to `CC(C)c1ccc(C(=O)CC2(O)C(=O)N(Cc3ccccc3)c3ccc(Br)cc32)cc1` (stereo unspecified), the normalised signal (fraction of DMSO) was 0.876 (inactive) and the z-score was -1.19.
The corresponding values for `Cc1ccc(C(C)C)c(OCc2nnc(NC(=O)c3ccc(Br)cc3)s2)c1` are 1.06 (inactive) and 0.262.
In the case of `COc1cccc(C(=O)Nc2ccc3oc(-c4ccccc4)nc3c2)c1`, the normalised signal (fraction of DMSO) was 1.16 (inactive) and the z-score is 2.43.
The corresponding values for `COc1ccccc1N1CCN(C(c2cccs2)C(C)NC(=O)c2ccc3c(c2)OCO3)CC1` (stereo unspecified) are 0.905 (inactive) and -2.32.
As to `COc1cc(Cl)c(C)cc1NC(=O)c1n[nH]c(=O)c2ccccc12`, the normalised signal (fraction of DMSO) is 1.01 (inactive) and the z-score is 0.38.
`CCOC(=O)C1CCCN(c2c(N3CC(C)CC(C)C3)c(=O)c2=O)C1` (stereo unspecified): the normalised signal (fraction of DMSO) is 0.898 (inactive) and the z-score is -2.3.
The corresponding values for `CCc1nc2ccc(C(=O)NCC(OC)OC)cc2nc1CC` are 1.13 (inactive) and 0.801.
Taken in the same sequence, the figures for `Cc1ccc(-c2nc(Nc3ccccc3)sc2C)cc1` were 0.99 (inactive) and -0.257.
Taken in the same sequence, the figures for `CN(Cc1ccccc1)S(=O)(=O)c1ccc(C(=O)Nc2nnc(-c3ccccc3Cl)o2)cc1` were 0.095 (active) and -15.2.
`COc1ccc2[nH]c(C)c(CCNS(=O)(=O)c3cc(Br)ccc3OC)c2c1`: the normalised signal (fraction of DMSO) is 0.363 (active) and the z-score is -0.634.
The corresponding values for `O=C(NCc1ccccc1)C1C2C=CC3(CN(Cc4ccccc4Cl)C(=O)C13)O2` (stereo unspecified) are 0.955 (inactive) and -2.13.
Taken in the same sequence, the figures for `COc1cc(OC)cc(C(=O)Nc2ccc(-c3nc4ccccc4o3)c(O)c2)c1` were 0.956 (inactive) and -0.356.
As for `Cc1ccccc1OCC(O)Cn1c(=N)n(C)c2ccccc21` (stereo unspecified), the normalised signal (fraction of DMSO) was 1.02 (inactive) and the z-score was found to be 0.641.
Consider `O=C(CCCN1C(=O)CSc2ncccc21)NC1CCN(Cc2ccccc2)CC1`, for which the normalised signal (fraction of DMSO) was 1.02 (inactive) and the z-score was 0.27.
Taken in the same sequence, the figures for `O=C(Nc1ccccc1Cl)C1CCN(C(=O)c2cnn(-c3ccccc3)c2-n2cccc2)CC1` were 1.04 (inactive) and 1.69.
The corresponding values for `COc1ccc(OC)c(Cc2nc3cc(C)c(C)cc3[nH]c2=O)c1` are 0.964 (inactive) and -1.09.
As to `CCOC(=O)c1cc(-c2ccccc2)n(-c2cccc(C(=O)Nc3nccs3)c2)c1C`, the normalised signal (fraction of DMSO) was 0.944 (inactive) and the z-score worked out at -1.01.
The corresponding values for `CC(=O)N1CCC(N(C(=O)Nc2ccc(Cl)cc2)C2CCCCCC2)CC1` are 1.02 (inactive) and 0.287.
Taken in the same sequence, the figures for `CN(CCCNC(=O)c1cc(-c2ccncc2)nc2ccccc12)C1CCCCC1` were 1.17 (inactive) and 1.9.
The corresponding values for `Cc1ccc2c(c1)C(c1ccc(F)cc1)N(C(=O)c1ccc(S(=O)(=O)N3CCCC3)cc1)CC(=O)N2` (stereo unspecified) are 0.859 (inactive) and -1.94.
Consider `CC1(C)CC(=O)c2cc(OCC(=O)NCCCN3CCCC3)ccc2O1`, for which the normalised signal (fraction of DMSO) was 0.509 (inactive) and the z-score was -9.7.
Taken in the same sequence, the figures for `O=C(Cn1nc(-c2ccccc2)c2cc(Cl)ccc21)NCc1ccccc1` were 1.08 (inactive) and 2.18.
Turning to `O=C(Nc1ccc2c(c1)OCO2)c1cnc2ccccn2c1=O`, the normalised signal (fraction of DMSO) is 0.987 (inactive) and the z-score is -0.351.
Take `Cc1cc(=O)n2nc(N3CCCC(C(=O)N4CCCCC4)C3)sc2n1` (stereo unspecified): the normalised signal (fraction of DMSO) was 1.09 (inactive) and the z-score was 0.832.
Regarding `O=C(Nc1ccc(-c2nc3ccccc3o2)c(O)c1)c1ncn[nH]1`, the normalised signal (fraction of DMSO) was 0.308 (active) and the z-score was -19.7.
For the compound `CCOC(=O)c1sc(NC(=O)c2ccc(OCC)cc2)nc1-c1ccccc1`, the normalised signal (fraction of DMSO) was 0.993 (inactive) and the z-score was -0.166.
With `Cc1ccc(-c2nc3ncccc3o2)cc1NC(=O)c1ccc(Br)cc1`, the normalised signal (fraction of DMSO) was 0.923 (inactive) and the z-score was -0.643.
Taken in the same sequence, the figures for `COc1ccc(-c2[nH]c(-c3ccc(C)cc3)nc2SCC(=O)Nc2ccc(F)cc2)cc1OC` were 0.756 (inactive) and -11.6.
The corresponding values for `COCCNC(=O)c1ccc2c(c1)N=C(C)c1cc(Br)ccc1S2` are 0.995 (inactive) and -0.23.
The corresponding values for `CCC(C)NC(=O)c1ccc2nc(N3CCOCC3)sc2c1` (stereo unspecified) are 1.08 (inactive) and 3.28.
Consider `O=C(COc1ccc(Cl)cc1)NCc1nnc(SCC(=O)NCC2CCCO2)o1` (stereo unspecified), for which the normalised signal (fraction of DMSO) was 1.04 (inactive) and the z-score is 1.76.
The corresponding values for `CCCN1C(=O)C(O)(CC(=O)c2ccc(CC)cc2)c2cc(Br)ccc21` (stereo unspecified) are 0.0492 (active) and -1.07.
In the case of `COc1ccc(S(=O)(=O)NCCc2c(C)[nH]c3ccc(C)cc23)cc1C`, the normalised signal (fraction of DMSO) was 0.907 (inactive) and the z-score is -1.43.
Taken in the same sequence, the figures for `O=C(Nc1ccccc1C(=O)Nc1ccccc1)c1cccc(S(=O)(=O)N2CCCCC2)c1` were 0.764 (inactive) and -2.54.
Consider `CCN(CC)S(=O)(=O)c1ccc(C(=O)Nc2nnc(-c3cc(OC)cc(OC)c3)o2)cc1`, for which the normalised signal (fraction of DMSO) was 0.885 (inactive) and the z-score is -1.93.
The corresponding values for `Nc1nonc1-c1noc(-c2c(F)cccc2F)n1` are 1.09 (inactive) and 0.864.
As for `O=C(Nc1ccc(-c2nc3ccccc3o2)c(O)c1)c1cccc(F)c1`, the normalised signal (fraction of DMSO) was 1.11 (inactive) and the z-score stood at 2.16.
Take `COc1ccc(-c2nc(-c3ccc(F)cc3)c(-c3ccc(F)cc3)[nH]2)cc1OC`: the normalised signal (fraction of DMSO) is 0.322 (active) and the z-score was -13.4.
Taken in the same sequence, the figures for `CCOC(=O)c1cccc(NC(=O)Cn2nc(Cc3ccncc3)c3ccccc3c2=O)c1` were 0.996 (inactive) and -0.0743.
Consider `Cc1cc(Br)ccc1NC(=O)CNC(=O)Cn1c(C)cc2ccccc2c1=O`, for which the normalised signal (fraction of DMSO) is 1.18 (inactive) and the z-score was 1.84.
